From PubChem BioAssay AID449729 (Southern Research Specialized Biocontainment Screening …, 2010)
Calls of active or inactive are those of the source. The rule behind the calls is not given here.

target: Large T antigen (Simian virus 40) (UniProt P03070); assay: SV40 TAg ATPase inhibitors, biochemical, ADP-Hunter, purified TAg, synthesized compounds, set 2 (AID 449729); conditions: ADP-Hunter fluorescence; series mostly up to 100 µM
Sequence (P03070 whole entry, looked up): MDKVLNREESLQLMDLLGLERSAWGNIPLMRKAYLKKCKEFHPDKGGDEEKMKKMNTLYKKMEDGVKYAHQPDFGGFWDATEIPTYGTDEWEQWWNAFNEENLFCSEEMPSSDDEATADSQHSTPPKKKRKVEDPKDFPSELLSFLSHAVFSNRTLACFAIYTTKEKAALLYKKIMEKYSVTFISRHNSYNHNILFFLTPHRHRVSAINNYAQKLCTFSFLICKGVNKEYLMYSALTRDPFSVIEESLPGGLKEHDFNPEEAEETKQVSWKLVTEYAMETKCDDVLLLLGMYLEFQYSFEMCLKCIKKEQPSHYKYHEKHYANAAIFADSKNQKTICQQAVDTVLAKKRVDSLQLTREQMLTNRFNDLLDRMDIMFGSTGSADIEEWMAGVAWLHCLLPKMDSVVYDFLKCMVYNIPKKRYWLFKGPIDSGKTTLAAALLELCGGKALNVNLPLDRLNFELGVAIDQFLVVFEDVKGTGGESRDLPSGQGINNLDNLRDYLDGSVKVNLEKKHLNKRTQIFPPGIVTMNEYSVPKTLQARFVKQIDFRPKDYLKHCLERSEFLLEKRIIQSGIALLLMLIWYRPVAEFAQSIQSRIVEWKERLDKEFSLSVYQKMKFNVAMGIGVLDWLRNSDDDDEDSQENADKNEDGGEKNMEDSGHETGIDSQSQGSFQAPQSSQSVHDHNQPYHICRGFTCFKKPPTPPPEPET

outcome, inactive:
CC(C)(c1ccc(O)cc1)c1cccc(O)c1, C=C(c1ccc(Cl)cc1)c1ccc(Cl)cc1, C=C(c1cccc(OC)c1)c1cccc(OC)c1, C=C(c1ccccc1Cl)c1ccccc1Cl, Oc1ccc(C2(c3ccc(O)cc3)CC2)cc1, COc1cccc(C(C)(O)c2cccc(OC)c2)c1, C=C(c1ccc(Br)cc1)c1ccc(Br)cc1, C=C(c1ccc(F)cc1)c1ccc(F)cc1
